# In PubChem BioAssay (EPA / NIEHS):
# Results filed as inconclusive are left out. Calls of active or inactive are those of the source. The calls were made as follows: active = hit-call score of the fitted dose curve at least 0.9, where 1 is the maximum; inconclusive = response in the unintended direction; inactive = score below 0.9.
# Read-out: Cytochrome P450 2B6 (Homo sapiens) (UniProt P20813)
# Test: CLD_CYP2B6_48hr: CellzDirect (CLD) Gene Expression Assay for xenobiotic metabolism (CYP2B6) at 48 hours (AID 2283699);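 also: actives raise transcript level above DMSO so potency reflects induction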
# Description: CLD_48hr is a cell-based, multiplexed-readout assay that uses hepatocyte, a human liver primary cell, with measurements taken at 48 hours after chemical dosing in a 96-well plate.CLD_CYP2B6_48hr is one of 16 assay component(s) measured or calculated from the CLD_48hr assay. It is designed to make measurements of mRNA induction, a form of inducible reporter, as detected with chemiluminescence signals by Quantitative Nuclease Protection Assay (qNPA) technology.Data from the assay component CLD_CYP2B6_48hr was analyzed at the endpoint, CLD_CYP2B6_48hr, in the positive analysis fitting direction relative to DMSO as the negative control and baseline of activity. Using a type of inducible reporter, gain-of-signal activity can be used to understand changes in the reporter gene as they relate to the gene CYP2B6. Furthermore, this assay endpoint can be referred to as a primary readout. To generalize the intended target to other relatable targets, this assay endpoint is annotated to the cyp intended target family, where subfamily is xenobiotic metabolism.
# Human hepatocyte cultures were treated daily for two consecutive days with fresh dosing solutions containing appropriate concentrations of the 320 ToxCast chemicals (chemical identities were blinded to CellzDirect and other ToxCast collaborators), vehicle control (0.2% DMSO), and positive control inducers as summarized in Table 1. Due to the large number of treatment groups and chemicals examined, the ToxCast chemicals were divided into two groups (spanning two independent cultures of hepatocytes from separate donor preparations (Hu778: ToxCast plates 1 and 2; Hu776: ToxCast plates 3 and 4). Each preparation of human hepatocyte cultures was treated with respective vehicle control, medium only control, set of six positive controls/reference chemicals for the five hepatic receptor pathways, and a subset of eight of the ToxCast chemicals (indoxacarb, pyrithiobac-sodium, norflurazon, cyhalofop-butyl, methomyl, thiram, acetochlor, and propiconazole). These replicate data, coupled with internal replicates designed within the blinded ToxCast chemical library, provided additional data to evaluate interindividual differences between hepatocyte preparations and their potential impact on chemical profiles.Cell morphology and integrity were evaluated using phase-contrast microscopy as an indicator of hepatocyte cell health (Tyson & Green, 1987). Cultures for each treatment group (i.e., media, vehicle [0.2% DMSO], positive control inducers [multiple concentrations], and the ToxCast chemicals [multiple concentrations]) were observed and cell morphology was assessed relative to vehicle control cultures at each harvest time point (0, 6, 24, or 48 h). […] Images were evaluated at the conclusion of the study to assess changes in cell integrity and account for the effects of chemical exposure on uncharacteristic changes in concentration-dependent gene expression profiles. The results from these determinations of apparent cytotoxicity were annotated (yes/no) alongside the corresponding qNPA data for reference.At the conclusion of each treatment period, hepatocyte cultures (96-well) were washed with 1 volume of HBSS, lysed by addition of 25 ul ArrayPlate lysis buffer (HTG, Tucson, AZ), and 70 ul/well of Denaturation Oil, denatured by incubation at 95C for 10 min, and frozen at approximately -70C until analysis by nuclease protection assay (qNPA) (Roberts et al., 2007). For qNPA analysis, cell lysates were thawed at 50C for approximately 30 min, qNPA probes were added, and samples were incubated at 95C for 10 min to begin the detection process by denaturing the target RNA, dissociating the duplexes and secondary structure hybridization. At the conclusion of the hybridization period, S1 nuclease reagent was added to each sample to digest all nonprotected nucleotides at 50C for 60-90 min. […]
SMILES,AC50,outcome
C#CCN1C(=O)COc2cc(F)c(N3C(=O)C4=C(CCCC4)C3=O)cc21,652 nM (active),
CCOC1Oc2ccc(OS(C)(=O)=O)cc2C1(C)C (stereo not given),1440 nM (active),
CNC(=O)/C=C(\C)OP(=O)(OC)OC,,inactive
Clc1ccccc1-c1nnc(-c2ccccc2Cl)nn1,3080 nM (active),
CNC(=O)Oc1ccccc1OC(C)C,1510 nM (active),
O=C(O)C(F)(F)C(F)(F)C(F)(F)C(F)(F)C(F)(F)C(F)(F)C(F)(F)F,,inactive
O=C(Nc1ccccc1)Nc1cnns1,5630 nM (active),
CCc1ccc(C(=O)NN(C(=O)c2cc(C)cc(C)c2)C(C)(C)C)cc1,2180 nM (active),
Cc1[nH]c(=O)n(C(C)(C)C)c(=O)c1Cl,4850 nM (active),
COc1nn(CSP(=S)(OC)OC)c(=O)s1,655 nM (active),
COC(=O)c1ccccc1S(=O)(=O)NC(=O)N(C)c1nc(C)nc(OC)n1,,inactive
CCCN(CCOc1c(Cl)cc(Cl)cc1Cl)C(=O)n1ccnc1,128 nM (active),
CC(C)OC(=O)Nc1cccc(Cl)c1,20000 nM (active),
N#Cc1c(Cl)c(Cl)c(Cl)c(C#N)c1Cl,0.962 nM (active),
COc1cc(OC)nc(NC(=O)NS(=O)(=O)c2cc(NC=O)ccc2C(=O)N(C)C)n1,,inactive
O=S1OCC2C(CO1)C1(Cl)C(Cl)=C(Cl)C2(Cl)C1(Cl)Cl (stereo not given),980 nM (active),
COP(=S)(OC)Oc1ccc([N+](=O)[O-])cc1,7550 nM (active),
CCC(C)(C)C(=O)OC1=C(c2ccc(Cl)cc2Cl)C(=O)OC12CCCCC2,,inactive
CC(C)(C)C(O)C(Oc1ccc(Cl)cc1)n1cncn1 (stereo not given),3180 nM (active),
C[C@H]1[C@H](c2ccc(Cl)cc2)SC(=O)N1C(=O)NC1CCCCC1,1900 nM (active),

SMILES,AC50,outcome
COP(=S)(OC)Oc1ccc(SC)c(C)c1,4480 nM (active),
CCOc1nc(NC)nc(NC(=O)NS(=O)(=O)c2ccccc2C(=O)OC)n1,,inactive
CCS(=O)(=O)c1cccnc1S(=O)(=O)NC(=O)Nc1nc(OC)cc(OC)n1,,inactive
COC(=O)c1ccccc1CS(=O)(=O)NC(=O)Nc1nc(OC)cc(OC)n1,,inactive
O=C(NC(=O)c1c(F)cccc1F)Nc1ccc(OC(F)(F)C(F)OC(F)(F)F)c(Cl)c1 (stereo not given),,inactive
CCOCN(C(=O)CCl)c1c(C)cccc1CC,509 nM (active),
O=S(=O)(O)C(F)(F)C(F)(F)C(F)(F)C(F)(F)C(F)(F)C(F)(F)C(F)(F)C(F)(F)F,,inactive
CCC(C)Nc1c([N+](=O)[O-])cc(C(C)(C)C)cc1[N+](=O)[O-] (stereo not given),2440 nM (active),
OCCOc1ccccc1,,inactive
Cc1cc(C)nc(NC(=O)NS(=O)(=O)c2ccccc2C(=O)OC2COC2)n1,,inactive
CCCN(CCC)c1c([N+](=O)[O-])cc(C(F)(F)F)cc1[N+](=O)[O-],1370 nM (active),
CCN(CC)C(=O)SCc1ccc(Cl)cc1,20000 nM (active),
CC1(C)C(C=C(Cl)Cl)C1C(=O)OC(C#N)c1ccc(F)c(Oc2ccccc2)c1 (stereo not given),7550 nM (active),
ClC1C(Cl)C(Cl)C(Cl)C(Cl)C1Cl (stereo not given),44.1 nM (active),
CC(C)(C)C(O)/C(=C\c1ccc(Cl)cc1Cl)n1cncn1 (stereo not given),983 nM (active),
CCC(C)(NC(=O)c1cc(Cl)c(C)c(Cl)c1)C(=O)CCl (stereo not given),0.403 nM (active),
CC(C)N(C(=O)COc1nnc(C(F)(F)F)s1)c1ccc(F)cc1,10900 nM (active),
COP(=O)(OC)OC=C(Cl)Cl,,inactive
O=[N+]([O-])/N=C1\NCCN1Cc1ccc(Cl)nc1,,inactive
O=C(O)CCCOc1ccc(Cl)cc1Cl,,inactive
